Reference: PubChem BioAssay AID2158 (National Center for Advancing Translational Sciences (NCATS), 2009)
Inconclusive results are not listed. Values without a mark were called inactive. The source made the active and inactive calls. Calls follow the shape of the dose curve; as a rule, active = well fitted inhibition curve with a large enough effect; inconclusive = small, poorly fitted or top-dose-only effect; inactive = no such curve, though single readings can be large or run the other way.

What follows are compounds tested against Cruzipain (Trypanosoma cruzi) (UniProt P25779) (assay: Confirmation qHTS Assay for Inhibitors of Cruzain). Details: purified cruzain, Z-FR-AMC fluorescence, 0.01% Triton.
Summary of the method: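 Reaction progress from the 60 s rise in AMC fluorescence (ex 360, em 450 nm) after adding 2 uM Z-FR-AMC. Before this, 1.5 nM cruzain sat 15 min at room temperature with compound in pH 5.5 acetate buffer with 5 mM DTT and 0.01% Triton X-100.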
Also: nearly all actives have a fitted effect of over 40% in size.
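For activity change, negative = inhibition in this document: plate controls were uninhibited enzyme control for no effect and buffer wells lacking enzyme for full effect.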
Potency is read from the fitted curve at half-maximal effect.

Chain of Cruzipain (Trypanosoma cruzi) (P25779 123-467 limits assumed): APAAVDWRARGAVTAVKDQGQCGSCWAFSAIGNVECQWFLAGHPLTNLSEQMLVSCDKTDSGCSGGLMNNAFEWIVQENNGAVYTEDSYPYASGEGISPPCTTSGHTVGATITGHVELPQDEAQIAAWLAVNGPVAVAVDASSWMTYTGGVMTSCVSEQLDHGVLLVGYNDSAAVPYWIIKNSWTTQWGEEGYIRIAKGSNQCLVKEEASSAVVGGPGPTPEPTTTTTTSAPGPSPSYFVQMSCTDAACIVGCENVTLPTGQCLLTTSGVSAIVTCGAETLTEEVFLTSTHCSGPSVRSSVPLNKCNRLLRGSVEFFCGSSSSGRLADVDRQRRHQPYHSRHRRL

SMILES	Potency	activity change, negative = inhibition
CC(C)Nc1nc(C#N)nc(Nc2ccccc2)n1	891 nM (active)	
COc1cccc(-c2nn3c(-c4cc(C)[nH]n4)nnc3s2)c1		-5.64%
CCc1ccc(OCCCn2c(CCNC(=O)C3CCCCC3)nc3ccccc32)cc1	1410 nM (active)	
CCc1ccc(-c2nc3c(=O)n(C)c(=O)nc-3n(CC)n2)cc1	2510 nM (active)	
O=C(CNC(=O)C1CCCCC1)OCC(=O)c1ccccc1	6310 nM (active)	
N#Cc1nc(NCC(F)F)nc(Nc2cc(F)cc(F)c2)n1	25.1 nM (active)	
Cc1cc(OCCn2c(CCNC(=O)C3CCCCC3)nc3ccccc32)ccc1Cl	1000 nM (active)	
S=C(NC1CCCCC1)N(CCc1nc2ccccc2[nH]1)C1CCCC1	631 nM (active)	
CC(C)(C)OC(=O)Cc1nnc(C(C(=O)OCc2ccccc2)c2ccccc2)s1 (stereo not drawn)		-12.2%
Cc1ccc(CN(Cc2cc3cc(C)ccc3[nH]c2=O)Cc2nnnn2Cc2ccccc2)cc1		-18.6%
Cc1cccc(C)c1OCCn1c(CCNC(=O)C2CCCCC2)nc2ccccc21	1120 nM (active)	
N#Cc1nc(Nc2ccccc2)nc(NC2CCCCC2)n1	1410 nM (active)	
CC(C)(C)OC(=O)CC(=O)NNC(=O)c1nc2ccccc2[nH]1		3.76%
CCCCNC(=O)c1ccc2nc(-c3cccs3)c(-c3cccs3)nc2c1		-3.05%
COc1ccc(OCCn2c(CCNC(=O)C3CCCCC3)nc3ccccc32)cc1	1120 nM (active)	
N#CN1CCC(NS(=O)(=O)c2ccc(C(F)(F)F)cc2)CC1		-6.95%
Cn1nc(-c2ccncc2)nc2c(=O)n(C)c(=O)nc1-2	891 nM (active)	
COc1cc(NC(=O)C(OC(=O)CNC(=O)c2ccccc2)c2ccccc2)cc(C(F)(F)F)c1 (stereo not drawn)	31600 nM (active)	
COc1ccccc1-c1nn2c(-c3cc(-c4ccccc4)n[nH]3)nnc2s1		-18.8%

SMILES	Potency	activity change, negative = inhibition
N#Cc1nc(Nc2cc(F)cc(Cl)c2)nc(NC2CCCC2)n1	141 nM (active)	
CCc1ccc2[nH]c(=O)c(CN(Cc3cccnc3)Cc3nnnn3Cc3ccccc3)cc2c1		-20.9%
O=C(NCC1CC1)c1ccc2nc(-c3ccoc3)c(-c3ccoc3)nc2c1		-15.5%
CC(C)(C)c1ccc(-c2nc(SCC(=O)Nc3ccc(Cl)cc3)[nH]c(=O)c2C#N)cc1	12600 nM (active)	
Cc1ccc(NC(=O)c2ccc(-n3nncc3-c3ccccc3)cc2)cc1		2.57%
CC(C)(C)OC(=O)CC(=O)NNC(=O)c1cc2ccccc2[nH]1		-2.89%
Cc1cc2c(C)cc(=O)oc2c2c1NCCC2		-19.4%
CNC(=O)c1ccc2nc(-c3ccccc3)c(-c3ccccc3)nc2c1		-11.4%
O=C(Nc1ccc(-n2nncc2-c2ccccc2)cc1)c1ccccc1		-9.78%
CC(=O)OC1(C(F)(F)F)Oc2ccccc2NC1=O (stereo not drawn)	2820 nM (active)	
N#Cc1c(N2CCOCC2)nc(-c2ccco2)c2c1CCCC2	3980 nM (active)	
O=C(CNC(=O)C1CCCCC1)OCC(=O)c1ccc([N+](=O)[O-])cc1	2820 nM (active)	
O=C(NCCc1nc2ccccc2n1CCCOc1ccccc1Cl)C1CCCCC1	1580 nM (active)	
Cc1ccccc1OCC(=O)NCC(=O)OCc1ccc2ccccc2c1		-17.8%
Cc1ccccc1OCC(=O)NCC(=O)OCC(=O)c1ccc([N+](=O)[O-])cc1	35500 nM (active)	
CC(C)(C)c1ccc(OCCn2c(CCNC(=O)C3CCCCC3)nc3ccccc32)cc1	6310 nM (active)	
Cc1ccccc1C(=O)NCC(=O)OC(C(=O)Nc1cc(C(F)(F)F)ccc1Cl)c1ccccc1 (stereo not drawn)	12600 nM (active)	
CC(C)(C)OC(=O)NCC(=O)NNC(=O)c1nc2ccccc2[nH]1		2.49%
COc1cc(-c2nn3c(-c4cc(-c5ccccc5)n[nH]4)nnc3s2)cc(OC)c1OC		-7.01%
